Assay results as given in PubChem BioAssay AID1159580 (chemical genetic matrix, 2015).
About 2,000 (36%) of roughly 5,500 compounds were called active. Not shown: some 18% with an inconclusive outcome. Rule as the data show it: active = normalized growth mostly below about 0.91 (no sharp cut-off); inconclusive = no clear call, values can overlap the other calls; inactive = mostly above about 0.92. This is one part of the list.

Assay: chemical genetic growth profiling, strain panel (AID 1159580);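 also: tested at 20 µM; growth read once vehicle control cultures reached saturation at 30 °C; 1 = growth at the plate median or of vehicle wells; lower values mean less growth of the strain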
Conditions: growth OD

Measured: normalized growth

COc1cccc(OC)c1C(=O)N[C@@H]1C(=O)N2[C@@H]1SC(C)(C)[C@@H]2C(=O)O
inactive: S. cerevisiae deletion strains, locus YJR066W, strain TOR1, active compounds read low 0.974 | S. cerevisiae deletion strains, locus YJR075W, strain HOC1, active compounds read low 0.998 | S. cerevisiae deletion strains, locus YKL009W, strain mrt4, active compounds read low 0.946 | S. cerevisiae deletion strains, locus YKL068W, active compounds read low 0.975 | S. cerevisiae deletion strains, locus YKL085W, strain MDH1 (second series), active compounds read low 0.986 | S. cerevisiae deletion strains, locus YKL085W, strain MDH1, active compounds read low 0.986 | S. cerevisiae deletion strains, locus YKL160W, strain elf1, active compounds read low 0.978 | S. cerevisiae deletion strains, locus YKR001C, strain vps1, active compounds read low 0.973 | S. cerevisiae deletion strains, locus YKR026C, strain gcn3, active compounds read low 1 | S. cerevisiae deletion strains, locus YKR091W, strain srl3, active compounds read low 1 | S. cerevisiae deletion strains, locus YLL001W, strain dnm1, active compounds read low 0.963 | S. cerevisiae deletion strains, locus YLL026W, active compounds read low 0.993 | S. cerevisiae deletion strains, locus YLL041C, strain sdh2, active compounds read low 0.994 | S. cerevisiae deletion strains, locus YLR027C, strain aat2, active compounds read low 0.995 | S. cerevisiae deletion strains, locus YLR039C, strain RIC1, active compounds read low 1 | S. cerevisiae deletion strains, locus YLR058C, strain SHM2, active compounds read low 1.01 | S. cerevisiae deletion strains, locus YLR102C, strain apc9, active compounds read low 0.985 | S. cerevisiae deletion strains, locus YLR113W, strain HOG1, active compounds read low 0.982 | S. cerevisiae deletion strains, locus YLR221C, strain rsa3, active compounds read low 1 | S. cerevisiae deletion strains, locus YLR258W, strain gsy2, active compounds read low 0.999 | S. cerevisiae deletion strains, locus YLR262C, strain YPT6 (second series), active compounds read low 1 | S. cerevisiae deletion strains, locus YLR262C, strain YPT6, active compounds read low 1.03 | S. cerevisiae deletion strains, locus YLR268W, strain sec22, active compounds read low 0.993 | S. cerevisiae deletion strains, locus YLR320W, strain mms22, active compounds read low 0.986 | S. cerevisiae deletion strains, locus YLR330W, strain CHS5, active compounds read low 0.993 | S. cerevisiae deletion strains, locus YLR342W, strain FKS1 (second series), active compounds read low 1.03 | S. cerevisiae deletion strains, locus YLR342W, strain FKS1, active compounds read low 0.988 | S. cerevisiae deletion strains, locus YLR357W, strain rsc2, active compounds read low 0.994 | S. cerevisiae deletion strains, locus YLR370C, strain arc18, active compounds read low 1.01 | S. cerevisiae deletion strains, locus YLR371W, strain rom2, active compounds read low 0.993 | S. cerevisiae deletion strains, locus YLR384C, strain iki3, active compounds read low 0.991 | S. cerevisiae deletion strains, locus YLR418C, strain cdc73, active compounds read low 0.996 | S. cerevisiae deletion strains, locus YML016C, strain PPZ1, active compounds read low 1 | S. cerevisiae deletion strains, locus YML032C, strain rad52, active compounds read low 0.991 | S. cerevisiae deletion strains, locus YML120C, strain ndi1, active compounds read low 0.992 | S. cerevisiae deletion strains, locus YML124C, strain tub3, active compounds read low 0.991 | S. cerevisiae deletion strains, locus YMR058W, strain fet3, active compounds read low 1 | S. cerevisiae deletion strains, locus YMR078C, strain ctf18, active compounds read low 0.995 | S. cerevisiae deletion strains, locus YMR125W, strain sto1, active compounds read low 1.02 | S. cerevisiae deletion strains, locus YMR129W, active compounds read low 0.992 | S. cerevisiae deletion strains, locus YMR205C, strain PFK2, active compounds read low 0.991 | S. cerevisiae deletion strains, locus YMR223W, strain ubp8, active compounds read low 1.01 | S. cerevisiae deletion strains, locus YMR231W, strain pep5, active compounds read low 0.997 | S. cerevisiae deletion strains, locus YMR263W, strain SAP30, active compounds read low 0.972 | S. cerevisiae deletion strains, locus YMR307W, strain GAS1, active compounds read low 1.25 | S. cerevisiae deletion strains, locus YNL067W, strain RPL9B, active compounds read low 0.962 | S. cerevisiae deletion strains, locus YNL071W, strain lat1, active compounds read low 1 | S. cerevisiae deletion strains, locus YNL128W, strain TEP1, active compounds read low 0.974 | S. cerevisiae deletion strains, locus YNL153C, strain GIM3, active compounds read low 1.01 | S. cerevisiae deletion strains, locus YNL183C, strain NPR1, active compounds read low 0.971 | S. cerevisiae deletion strains, locus YNL209W, strain ssb2, active compounds read low 1.01 | S. cerevisiae deletion strains, locus YNL233W, strain BNI4, active compounds read low 1.01 | S. cerevisiae deletion strains, locus YNL248C, strain rpa49, active compounds read low 1.01 | S. cerevisiae deletion strains, locus YNL250W, strain rad50, active compounds read low 0.921 | S. cerevisiae deletion strains, locus YNL271C, strain bni1, active compounds read low 0.991 | S. cerevisiae deletion strains, locus YNL298W, strain CLA4, active compounds read low 0.98 | S. cerevisiae deletion strains, locus YNL307C, strain MCK1, active compounds read low 1 | S. cerevisiae deletion strains, locus YNL322C, strain KRE1 (second series), active compounds read low 1.01 | S. cerevisiae deletion strains, locus YNL322C, strain KRE1, active compounds read low 1 | S. cerevisiae deletion strains, locus YNR049C, strain mso1, active compounds read low 0.995 | S. cerevisiae deletion strains, locus YNR052C, strain pop2, active compounds read low 0.987 | S. cerevisiae deletion strains, locus YOL006C, strain TOP1, active compounds read low 1.01 | S. cerevisiae deletion strains, locus YOL012C, strain htz1 0.716 | S. cerevisiae deletion strains, locus YOR001W, strain rrp6, active compounds read low 0.99 | S. cerevisiae deletion strains, locus YOR061W, strain CKA2, active compounds read low 1 | S. cerevisiae deletion strains, locus YOR069W, strain VPS5, active compounds read low 0.999 | S. cerevisiae deletion strains, locus YOR070C, strain gyp1, active compounds read low 1.01 | S. cerevisiae deletion strains, locus YOR080W, strain dia2, active compounds read low 0.99 | S. cerevisiae deletion strains, locus YOR083W, strain WHI5, active compounds read low 0.95 | S. cerevisiae deletion strains, locus YOR106W, strain vam3, active compounds read low 0.994 | S. cerevisiae deletion strains, locus YOR136W, strain idh2, active compounds read low 0.992 | S. cerevisiae deletion strains, locus YOR144C, strain elg1, active compounds read low 0.989 | S. cerevisiae deletion strains, locus YOR184W, strain ser1, active compounds read low 0.996 | S. cerevisiae deletion strains, locus YOR231W, strain MKK1, active compounds read low 0.988 | S. cerevisiae deletion strains, locus YOR265W, strain rbl2, active compounds read low 1 | S. cerevisiae deletion strains, locus YOR270C, strain vph1, active compounds read low 1 | S. cerevisiae deletion strains, locus YOR290C, strain snf2, active compounds read low 1 | S. cerevisiae deletion strains, locus YOR316C, strain cot1, active compounds read low 0.977 | S. cerevisiae deletion strains, locus YPL051W, strain arl3, active compounds read low 0.989 | S. cerevisiae deletion strains, locus YPL055C, strain LGE1, active compounds read low 0.968 | S. cerevisiae deletion strains, locus YPL078C, strain atp4, active compounds read low 0.97 | S. cerevisiae deletion strains, locus YPL106C, strain sse1, active compounds read low 1.03 | S. cerevisiae deletion strains, locus YPL240C, strain hsp82, active compounds read low 0.999 | S. cerevisiae deletion strains, locus YPL241C, strain CIN2, active compounds read low 1 | S. cerevisiae deletion strains, locus YPL256C, strain CLN2, active compounds read low 1.06 | S. cerevisiae deletion strains, locus YPR141C, strain kar3, active compounds read low 0.972 | S. cerevisiae deletion strains, locus YPR163C, strain tif3, active compounds read low 0.987 | S. cerevisiae deletion strains, locus YPR167C, strain met16, active compounds read low 0.979 | S. cerevisiae deletion strains, strain wtn01, active compounds read low 1.01 | S. cerevisiae strains, strain wild type, active compounds read low 1
